The values that follow come from PubChem BioAssay AID504882 (Broad Institute, 2011).

Each structure is given as a SMILES string. Among all 1,200 compounds or so, about 290 (24%) were called active. Inconclusive results (about 9%) are left out. A selection follows. Entries with a potency or affinity are not part of this list. A number with no mark means an inactive call. The rule behind the calls is not given here.

The test in a line: cytotoxicity in EBV lymphoblastoid cells, dose response, cytotoxicity control, cell-based, plate reader, cherry-picks, set 2 (AID 504882).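 Note: 0% = neutral control wells and -100% = positive control wells.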 The settings on record: EBV lymphoblastoid cells (LCL) viability; series mostly up to 19.5 µM; activity change, negative = cytotoxicity: at the top concentration.
With `COc1ccc(S(=O)(=O)NC(CC(=O)NCc2ccco2)C(C)C)cc1` (stereo not drawn), the “activity change, negative = cytotoxicity” value was 15.7%.

Turning to `Cc1nnc(SCC(=O)N2CCC(c3noc4ccc(F)cc34)CC2)s1`, the “activity change, negative = cytotoxicity” value is -6.4%.

In the case of `CCC(=O)NC(=S)Nc1ccccc1C(F)(F)F`, the “activity change, negative = cytotoxicity” value was 4.46%.

In the case of `COc1ccc(NC(=O)C[C@H]2C(=O)N(CCc3ccccc3)C[C@@H]2c2ccc(OC)cc2)cc1`, the “activity change, negative = cytotoxicity” value was 12.5%.

For `CC(C)c1cc(NC(=O)c2ccccc2)cc(C(C)C)c1O`, the “activity change, negative = cytotoxicity” value is 21.6%.

For `O=C1OCC2=C1C(c1ccc3c(c1)OCO3)c1cc3c(cc1O2)OCO3` (stereo not drawn), the “activity change, negative = cytotoxicity” value was -7.86%.

For the compound `CCCCCC(=O)NC(=S)Nc1ccc(Br)cc1C`, the “activity change, negative = cytotoxicity” value was 8.25%.

With `Cc1cc(C(=O)CN2C(=O)c3ccccc3C2=O)c(C)n1Cc1cccs1`, the “activity change, negative = cytotoxicity” value was 6.45%.

Consider `COc1ccc(C(=O)N(CN2CCCC2=O)c2cc(C)on2)cc1OC`, for which the “activity change, negative = cytotoxicity” value is 21.1%.

For the compound `Cn1c(=O)[nH]c(=O)c2c1nc(CN1CCOCC1)n2CCCc1ccccc1`, the “activity change, negative = cytotoxicity” value is 8.4%.

On to `Cc1c(NC(=O)c2cc(-c3cccs3)nc3ccccc23)c(=O)n(-c2ccccc2)n1C`, for which the “activity change, negative = cytotoxicity” value is 0.207%.

For `CN(C1CCCCC1)S(=O)(=O)c1ccc(C(=O)N2CCN(c3nc4ccccc4s3)CC2)cc1`, the “activity change, negative = cytotoxicity” value is 11.4%.

Consider `O=C(CN1C(=O)CCOc2ccccc21)Nc1ccc(Cl)c(S(=O)(=O)N2CCOCC2)c1`, for which the “activity change, negative = cytotoxicity” value is 8.03%.

As for `Cc1cccc(CNc2ncnc3ccc(-c4ccoc4)cc23)c1`, the “activity change, negative = cytotoxicity” value was -1.98%.

On to `COc1cc(-c2nc(C(=O)NCC3CCCO3)cc3c2[nH]c2ccccc23)cc(OC)c1OC` (stereo not drawn), for which the “activity change, negative = cytotoxicity” value was -7.34%.

On to `CC(C)CC1C(=O)N(Cc2cn(CC3CCCCC3)nn2)CCS(=O)(=O)N1Cc1ccc(-c2ccc(F)nc2)cc1` (stereo not drawn), for which the “activity change, negative = cytotoxicity” value was -28.7%.

In the case of `CCOC(=O)OC(C)OC(=O)[C@@H]1N2C(=O)[C@@H](NC(=O)[C@H](N)c3ccccc3)[C@H]2SC1(C)C` (stereo partly drawn), the “activity change, negative = cytotoxicity” value is 8.11%.

Take `CCCc1cc(=O)[nH]c(SCC(=O)NC2CCCCC2)n1`: the “activity change, negative = cytotoxicity” value is 2.97%.

Take `Cc1ccc(C)c(N2CCN(S(=O)(=O)c3ccc4c(c3)CCN4C(=O)CCC(=O)O)CC2)c1`: the “activity change, negative = cytotoxicity” value is 18.6%.

For `Cc1ccnc(SCCn2c(N3CCN(c4ccccc4)CC3)nc3c2c(=O)[nH]c(=O)n3C)n1`, the “activity change, negative = cytotoxicity” value was 15.2%.

As to `O=C(CCC(=O)NNC(=O)Nc1cccc(Cl)c1)NCc1ccccc1`, the “activity change, negative = cytotoxicity” value was 6.9%.

In the case of `Cc1ccccc1C(=O)NC(=S)Nc1ccc(N2CCN(C(=O)c3ccccc3)CC2)cc1`, the “activity change, negative = cytotoxicity” value was -22.1%.

Consider `COCCNC(=O)NC12CC3(C)CC(C)(CC(C)(C3)C1)C2`, for which the “activity change, negative = cytotoxicity” value is 9.27%.

Turning to `COCCn1c(SCc2ccc(C(=O)OC)o2)nnc1-c1c[nH]c2ccccc12`, the “activity change, negative = cytotoxicity” value is 1.07%.

With `CCOc1ccc(OCc2cccc(C(=O)N3CCCC3)c2)cc1`, the “activity change, negative = cytotoxicity” value is 6.21%.

`COc1ccc(C(=O)Nc2cccc(C(=O)N/N=C/c3ccc(OC)cc3OC)c2)cc1`: the “activity change, negative = cytotoxicity” value is 15.4%.

On to `O=S(=O)(N/N=C/c1ccccc1F)c1ccccc1`, for which the “activity change, negative = cytotoxicity” value is 21.6%.

As for `CSc1nc2cc3c(cc2n1C(=O)c1ccc(C)cc1)OCCO3`, the “activity change, negative = cytotoxicity” value is 5.75%.

As for `Nc1cc2ccncc2c2ccccc12`, the “activity change, negative = cytotoxicity” value was -7.83%.

`CC(C)NCC(O)COc1cccc2ccccc12` (stereo not drawn): the “activity change, negative = cytotoxicity” value was 8.08%.

`COc1ccc(-n2c(C)c([N+](=O)[O-])c3ccc(O)c(CN(C)C)c32)cc1`: the “activity change, negative = cytotoxicity” value is -9.18%.

Turning to `Cc1ccc(C(=O)NCC(=O)N(C)Cc2cccc(F)c2)s1`, the “activity change, negative = cytotoxicity” value is 12.6%.

In the case of `COc1ccc(-n2c(C)c(C(C)=O)c3cc(O)ccc32)cc1`, the “activity change, negative = cytotoxicity” value was -1.05%.

Turning to `CC(CNC1CCCCC1)OC(=O)c1ccccc1` (stereo not drawn), the “activity change, negative = cytotoxicity” value is 28.1%.

For `CC(C)c1ccc(OCc2cccc(C(=O)N/N=C/c3cccnc3)c2)cc1`, the “activity change, negative = cytotoxicity” value is 12.6%.

As to `CC(C)(C)c1ccc(-c2noc(CCC(N)=O)n2)cc1`, the “activity change, negative = cytotoxicity” value is 4.2%.

On to `COCCn1c(SCC(=O)NCc2ccco2)nnc1-c1c[nH]c2ccccc12`, for which the “activity change, negative = cytotoxicity” value was 5.19%.

Consider `CCOC(=O)C1=C(C)NC(C)=C(C(=O)OCC)C1C(=O)OCC(=O)N(C)C1CCS(=O)(=O)C1` (stereo not drawn), for which the “activity change, negative = cytotoxicity” value was 14.5%.

With `COc1ccc(-c2csc3ncnc(NCCCO)c23)cc1`, the “activity change, negative = cytotoxicity” value is 15.2%.

With `COc1cccc(CC(=O)NNC(=O)c2ccc3c(c2)OCO3)c1`, the “activity change, negative = cytotoxicity” value is 0.245%.

In the case of `COc1cc(C2NC(=O)NC(C)=C2C(=O)OC2CCCC(C)C2)cc(Br)c1O` (stereo not drawn), the “activity change, negative = cytotoxicity” value is 18.2%.

As for `CCCN(CC)c1ncnc2[nH]ncc12`, the “activity change, negative = cytotoxicity” value is 6.92%.

`Cc1cc(N2CCOCC2)c2c(N)c(Br)cc(C)c2n1`: the “activity change, negative = cytotoxicity” value is -4.22%.

With `CCOc1ccccc1C(=O)NC1CC2CCCC(C1)N2Cc1nnnn1Cc1ccco1` (stereo not drawn), the “activity change, negative = cytotoxicity” value was 5.74%.

In the case of `Nc1ncnc(N2CCc3ccccc32)c1[N+](=O)[O-]`, the “activity change, negative = cytotoxicity” value was -5.38%.

`CC(=O)Nc1ccc(C=NNc2nnc(NN=Cc3ccc(NC(C)=O)cc3)c3ccccc23)cc1`: the “activity change, negative = cytotoxicity” value was 16.1%.

With `CCn1c2ccccc2c2cc(NC(=O)c3ccccc3-c3ccccc3C(=O)O)ccc21`, the “activity change, negative = cytotoxicity” value was 6.18%.

Regarding `CCn1c(NC(=O)c2ccc(C)cc2)c2ccccc2nc1=O`, the “activity change, negative = cytotoxicity” value is 21.3%.

Take `CCCN(CCC)c1ncnc2nc[nH]c12`: the “activity change, negative = cytotoxicity” value was -1.12%.

Turning to `COc1ccc(CC(C)NCC(O)c2ccc(O)c(NC=O)c2)cc1` (stereo not drawn), the “activity change, negative = cytotoxicity” value was 20.6%.

`O=C(c1cccs1)N1CC=C(c2ccccc2)CC1`: the “activity change, negative = cytotoxicity” value is 2.23%.

With `CCN1C(=O)[C@@H]2[C@@H](c3ccc(-c4ccc(Cl)c(Cl)c4)cc3)N3CCC[C@@]3(C(=O)OC)[C@@H]2C1=O`, the “activity change, negative = cytotoxicity” value is -16.2%.

On to `CCOC(=O)N1CCN(C(=O)C2CCC(=O)N(Cc3ccccc3OC)C2)CC1` (stereo not drawn), for which the “activity change, negative = cytotoxicity” value was 4.55%.
